# Source: PubChem BioAssay (National Center for Advancing Translational Sciences (NCATS))
# Sampled rows, rich in hits. Any-hit rate of the full collection: about 21%.
# CHX counter: affects cycloheximide protein synthesis inhibition readout, counter-screen; cell reporter, cycloheximide protein synthesis inhibition counterscreen; AID 2314; actives 12% (n = 300,000); max response, %; in the data active = max response mostly above about 13%, no sharp cut-off; inactive = mostly below about 14%; note: read at 38.3 µM for the half of the compounds with a filed dose; 0% is about no effect
# Pf growth 48h: inhibits P. falciparum growth in the first generation, 48 h; P. falciparum luciferase growth in erythrocytes, 48 h; Potency, µM (top dose mostly 28.7 µM), inactives show at the top dose activity change, negative = inhibition, hits mostly inhibitors; actives 5.9% (n = 310,000); note: potency is the fitted concentration of half-maximal effect; % is set by controls: 0 for no effect and ±100 for the full control effect
#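 Erythrocytes infected with P. falciparum carrying an integrated firefly luciferase reporter (2% hematocrit, 0.1% parasitemia final) were exposed to compounds in RPMI 1640 with 0.5% Albumax at 37 C, 5% CO2. Growth inhibition was scored as reduced luminescence.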
# NS1 function inh: inhibitors of influenza NS1 protein function; AID 2326; actives 0.4% (n = 270,000); Potency, µM (highest dose often 46.1 µM), for the others: at the top dose activity, positive = more growth; calls by dose curve; note: potency is the fitted concentration of half-maximal effect; actives are rising curves; nearly all actives have a fitted effect of over 50% in size
#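 OD600 was taken as the measure of yeast growth restored by compound in an NS1-expressing S. cerevisiae strain. Cells had been washed out of glucose medium and diluted 1:100 into galactose -URA medium, pH 6.0.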
# SARS PLP yeast: blocks SARS-CoV papain-like protease in a yeast assay | S. cerevisiae expressing SARS-CoV PLpro, growth rescue | Potency, µM (series often up to 32.9 µM), for the others: top-dose activity, positive = growth rescue, hits mostly activators | actives 0.19% (n = 330,000); calls by dose curve; note: potency is the fitted concentration of half-maximal effect; 0% is about no effect; nearly all actives have a fitted effect of over 55% in size
# Pf growth 96h: inhibits malaria parasite growth, 96 h | P. falciparum luciferase reporter growth, 96 h | Potency, µM (top dose mostly 28.7 µM), inactives show at the top dose activity change, negative = inhibition, actives largely listed as inhibitors | actives 6.9% (n = 320,000) | AID 504834; note: potency is the fitted concentration of half-maximal effect; % is set by controls: 0 for no effect and ±100 for the full control effect
#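 P. falciparum expressing integrated firefly luciferase grown in erythrocytes (2% hematocrit, 0.05% parasitemia final) with compounds for 96 hours at 37 C, 5% CO2. Growth inhibition read as loss of luminescence after adding luciferase detection reagent.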
# Shiga inhibitor: blocks Shiga toxin action in Vero cells; Vero cells, Shiga toxin protein synthesis inhibition reporter; inhibition, % at 38.7 µM; actives 9.2% (n = 290,000); AID 2315; in the data active = inhibition mostly above about 28%, no sharp cut-off; inactive = mostly below about 43%; note: 0% is about no effect
# Starred values were filed as active, the others as inactive; ? = inconclusive; . = no result shown; + = active, no number; [ ] = another dose, or the depositor's remark. Unless noted, calls come from the whole dose curve; as a rule, active = well fitted inhibition curve with a large enough effect; inconclusive = small, poorly fitted or top-dose-only effect, or another doubt; inactive = no such curve, though single readings can be large or run the other way.
SMILES,CHX counter,Pf growth 48h,NS1 function inh,SARS PLP yeast,Pf growth 96h,Shiga inhibitor
O=C(NCC1CCCN1S(=O)(=O)c1ccccc1)C(=O)NC1CC1 (configuration not stated),.,47.7%,.,1.9%,6.9%,.
COc1cccc(/C=N/NC(=S)Nc2cccnc2)c1,11.6,33.7%,1.9%,-0.2%,-23.3%,48.8
CCOc1ccc(NC(=S)Nc2ccccc2C2(C)CC2)cc1,-2.5,?,-3.8%,0.8%,-23.1%,-12.8
COc1ccc(OC)c(-c2cc(C3CCN(C(=O)OC(C)(C)C)CC3)[nH]n2)c1,15.5*,?,-6.4%,0.8%,10.4µM*,44.0
CCN(CC)c1ccc(NC(=O)c2cccnc2)cc1,38.5*,34.7%,1.6%,.,39.9%,60.8*
COc1ccc(N2CCN(C(=O)c3ccccc3NC(=O)c3ccccc3)CC2)cc1,7.2,22.1%,20.0%,-1.5%,?,-7.8
COc1cccc(NC(=O)c2ccco2)c1,35.8*,143.7%,-35.4%,-13.3%,-26.7%,85.9*
O=C(N/N=C/c1ccc(OCc2ccccc2)cc1)c1cc[n+](Cc2ccccc2)cc1,20.4*,-2.7%,-30.3%,8.8%,?,36.9*
COc1ccc(NS(=O)(=O)c2ccc(O)c(NS(=O)(=O)c3ccc(NC(C)=O)cc3)c2)cc1,.,.,.,-1.2%,.,.
Cc1cc2n(n1)SC(Nc1ccc(F)c(Cl)c1)N2 (configuration not stated),31.6*,33.6%,-8.8%,-48.5%,8.6%,+
O=C(NC(=O)N1CCN(C(c2ccccc2)c2ccccc2)CC1)c1ccccc1,-3.9,13.1µM*,-43.5%,-1.6%,?,2.9
COc1ccc(C(=O)COc2cccc(NC(=O)c3ccco3)c2)cc1,11.9*,?,-13.0%[9.22 µM],-38.2%,-49.4%,9.5
Cc1c(C(=O)NCc2ccccc2CN2CCCC2)oc2ccc(F)cc12,.,?,.,-3.0%,?,.
COc1cc2c(cc1OC)CC[N+](C)=C2,-3.2,42.0%,-0.6%,0.8%,39.7%,-9.7
OCCN1CCN(CCCc2c3c(cc4c2CCC4)CCC3)CC1,-2.4,11.7µM*,-2.9%,-12.4%,11.7µM*,-21.5
CC(Cc1ccccc1)NC(=O)c1ccc([N+](=O)[O-])cc1 (configuration not stated),30.0*,232.4%,-5.2%,-1.4%,?,60.7*
O=C(NCCc1c[nH]c2ccccc12)c1ccc(-n2cnnn2)cc1,5.0,?,2.3%,4.7%,1.0%,24.7
COc1ccc(/C=C2\N=C(C)OC2=O)cc1OC(C)=O,-4.5,6.4%,-0.6%,-0.4%,46.4%,-1.3
O=C(CCCSc1ccc(Cl)cc1)Nc1cc(S(=O)(=O)N2CCOCC2)ccc1O,.,?,.,9.5%,8.28µM*,.
CCCN(CC1CC1)C(=O)COC(=O)c1[nH]c(C)c(C(=O)OCC)c1C,14.3,.,-16.3%,-1.6%,11.7µM*,-0.4
Cc1ccc(C(=O)NCCc2ccncc2)cc1,27.4*,125.2%,-9.2%,-2.1%,131.7%,42.0*
CCOC(=O)c1ccc(NC(=O)CN2C(=O)CSC2=O)cc1,23.3*,28.8%,3.3%,4.5%,.,59.3
COc1ccc(-c2cc(C(=O)NCC3CCCO3)c3cc(C)ccc3n2)cc1 (configuration not stated),18.2*,-9.0%,-9.2%,0.1%,?,14.0
COc1ccc(-c2cc(C(=O)O)no2)cc1,4.0,16.3%,7.1%,-0.7%,-16.9%,1.2
Cc1cccc(C(=O)N/N=C/c2ccc(OCC(=O)N3CCCCC3)cc2)c1,3.9,?,-9.3%,2.4%,-13.1%,23.4
O=C(C1CCCCC1)N(CCN1CCCC1)c1nc2ccccc2s1,31.5*,47.5%,-5.9%,4.4%,-5.1%,40.2
CC1(C)CC(=O)C2=C(C1)OC1OC(=O)CC21C (configuration not stated),2.1,19.6%,-4.2%,-0.2%,46.3%,11.9
O=C(Nc1nc(-c2ccccn2)cs1)c1ccc(Br)s1,9.8,?,-161.0%,5.7%,.,-3.8
O=C(Nc1cccc(Cl)c1)c1ccc(Cn2cc(Cl)cn2)cc1,14.9*,-10.2%,-20.4%,-53.8%,-9.4%,78.8*
O=C(Nc1ccc2c(c1)CCC2)C1CCN(c2c3c(nc4ncnn24)CCC3)CC1,0.9,11.7µM*,?,1.3%,-8.6%,-6.3
